These results are taken from PubChem BioAssay (NCI).

SMILES strings stand for the structures. This is part of a sample that, as a whole, favours compounds with a hit. Of some 83,000 tested, about 20% had one in any assay.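 Percent growth is the endpoint: 0 to 100 indicates growth inhibition (40 means 60% inhibition), 0 means no net growth, and negative values indicate cell death.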 Values without a mark were called inactive. Calls of active or inactive are those of the source. How the source made its calls: active means growth percent below 10; inactive means the rest.

Test systems include SR leukemia; RPMI-8226 leukemia; OVCAR-8 ovarian; OVCAR-5 ovarian; OVCAR-4 ovarian; SK-OV-3 ovarian; OVCAR-3 ovarian; HS 578T breast; NCI/ADR-RES ovarian; T-47D breast; BT-549 breast; MDA-MB-435 melanoma; SW-620 colon; MCF7 breast; HCT-116 colon; HCC-2998 colon; KM12 colon; IGROV1 ovarian.
What all share (assay): NCI-60 one-dose screen, 48 h (100 = growth as untreated, 0 = no growth, -100 = all killed)
Common to all, as to settings: 10 µM unless noted

In the case of `NC1=CSC2=N/C(=C\c3ccc(Cl)cc3)C(=O)N12`, the growth in the assay with SR leukemia is -2.29% (active); in the assay on RPMI-8226 leukemia, 39.9%; in the assay on OVCAR-8 ovarian, 72.3%; with OVCAR-5 ovarian it was 105%; in the assay on OVCAR-4 ovarian it was 84.1%; in the assay with SK-OV-3 ovarian it was 89.3%. The growth with OVCAR-3 ovarian was 71.6%; with HS 578T breast, 101%; in the assay on NCI/ADR-RES ovarian, 76.1%; in the assay on T-47D breast, 79%; in the assay on BT-549 breast it was 75.3%; in the assay with MDA-MB-435 melanoma, 68%. In addition, the growth in the assay with SW-620 colon is 71.3%; in the assay on MCF7 breast, 67.2%; in the assay on HCT-116 colon it was 66.1%; with HCC-2998 colon, 90.2%; with KM12 colon it was 89.2%.

As for `Clc1ccc(-c2nnc(COc3ccccc3Cl)o2)cc1`, the growth in the assay with SR leukemia is 83.3%; with RPMI-8226 leukemia, 88.7%; with OVCAR-8 ovarian it was 76.6%; with OVCAR-5 ovarian, 83.1%; with OVCAR-4 ovarian, 39.8%; in the assay with SK-OV-3 ovarian, 95.7%. The growth was 81.6% with OVCAR-3 ovarian; 62% with HS 578T breast; 66.8% with NCI/ADR-RES ovarian; 89.4% with BT-549 breast; 58.4% in the assay on MDA-MB-435 melanoma; 91.1% with SW-620 colon. Also, the growth in the assay on MCF7 breast is 78.7%; in the assay with HCT-116 colon, 51.7%; with HCC-2998 colon, 86.8%; in the assay on KM12 colon, 82.4%.

With `COc1cc(OC)c(/C=C/S(=O)(=O)Cc2cnc(OC)c(N)c2)c(OC)c1`, the growth with SR leukemia was -6.9% (active); in the assay on RPMI-8226 leukemia it was 29.1%; with OVCAR-8 ovarian, 18.9%; in the assay on OVCAR-5 ovarian it was 55.2%; with OVCAR-4 ovarian it was 50.3%; with SK-OV-3 ovarian, 11.9%. In addition, the growth in the assay on OVCAR-3 ovarian was -13.5% (active); with HS 578T breast, 47.5%; with NCI/ADR-RES ovarian, 7.65% (active); in the assay on T-47D breast it was 15.6%; in the assay with BT-549 breast, 8.01% (active); in the assay on MDA-MB-435 melanoma, 13.4%. Besides, the growth in the assay on SW-620 colon was 22.8%; in the assay with MCF7 breast it was 11.6%; in the assay with HCT-116 colon, 3.33% (active); with HCC-2998 colon it was 17.5%; in the assay with KM12 colon it was 9.75% (active).

Take `C/C(=C(/c1ccc(O)cc1)c1ccc(OCCN2CCCC2)cc1)c1ccccc1`: the growth with SR leukemia is -11.3% (active); in the assay on RPMI-8226 leukemia it was 11.9%; with OVCAR-8 ovarian, 83%; with OVCAR-5 ovarian it was 80.5%; in the assay with OVCAR-4 ovarian it was 54.5%; in the assay with SK-OV-3 ovarian, 80.1%. For the same compound, the growth in the assay on OVCAR-3 ovarian is 74%; with HS 578T breast, 66.8%; in the assay with NCI/ADR-RES ovarian, 62.9%; in the assay on T-47D breast it was 28.5%; with BT-549 breast it was 64%; in the assay on MDA-MB-435 melanoma it was 39.9%. Moreover, the growth in the assay with SW-620 colon was 67.8%; in the assay with MCF7 breast, 22.2%; with HCT-116 colon it was 41.2%; in the assay with HCC-2998 colon, 66.3%; with KM12 colon it was 51.6%.

Regarding `O=C1/C(=C\c2cn(C(=O)c3ccc(Cl)cc3)c3ccccc23)c2ccccc2N1c1c(Cl)cccc1Cl`, the growth in the assay on SR leukemia was 99.6%; in the assay with RPMI-8226 leukemia, 101%; in the assay on OVCAR-8 ovarian it was 113%; with OVCAR-5 ovarian it was 94.3%; in the assay with OVCAR-4 ovarian, 99.5%; with SK-OV-3 ovarian, 116%. Besides, the growth in the assay with OVCAR-3 ovarian was 116%; with HS 578T breast, 107%; in the assay with NCI/ADR-RES ovarian it was 99.7%; in the assay on T-47D breast, 92.5%; in the assay on BT-549 breast, 107%; in the assay on MDA-MB-435 melanoma it was 116%. Further, the growth is 105% in the assay with SW-620 colon; 95.7% with MCF7 breast; 94.1% in the assay with HCT-116 colon; 102% in the assay on HCC-2998 colon; 111% in the assay on KM12 colon.

For the compound `NS(=O)(=O)N(c1cc(C(F)(F)F)cc(C(F)(F)F)c1)C1CCN(Cc2ccc(F)cc2)CC1`, the growth was -35.1% (active) with SR leukemia; 28.1% in the assay with RPMI-8226 leukemia; 73.2% in the assay on OVCAR-8 ovarian; 90.9% with OVCAR-5 ovarian; 72.4% with OVCAR-4 ovarian; 61.9% in the assay on IGROV1 ovarian. Besides, the growth in the assay on OVCAR-3 ovarian is 60%; in the assay on HS 578T breast, 84%; in the assay on NCI/ADR-RES ovarian, 51.3%; in the assay with T-47D breast it was 37.2%; with BT-549 breast it was 81%; with MDA-MB-435 melanoma, 70.1%. Besides, the growth in the assay on SW-620 colon is 63.8%; in the assay on MCF7 breast it was 49.6%; in the assay on HCT-116 colon, 38%; in the assay with HCC-2998 colon, -50.4% (active); in the assay with KM12 colon, 40.2%.

Consider `Cn1c2c(Cl)c(Cl)ccc2c2ccn3c(=O)c4ccccc4nc3c21`, for which the growth was 75.9% in the assay with SR leukemia; 98.8% in the assay with RPMI-8226 leukemia; 95.5% with OVCAR-8 ovarian; 96.8% with OVCAR-5 ovarian; 92.1% with OVCAR-4 ovarian; 54.4% in the assay on IGROV1 ovarian. Moreover, the growth with OVCAR-3 ovarian is 113%; in the assay on HS 578T breast, 103%; with NCI/ADR-RES ovarian it was 99.4%; in the assay with T-47D breast, 85%; with BT-549 breast, 86.4%; in the assay with MDA-MB-435 melanoma it was 98.3%. For the same compound, the growth in the assay with SW-620 colon was 99.1%; in the assay with MCF7 breast it was 96.2%; in the assay with HCT-116 colon it was 90%; in the assay on HCC-2998 colon, 100%; in the assay on KM12 colon it was 103%.

Consider `CC/C=C\C[C@H](F)C/C=C1/C(=O)C=C[C@@H]1C/C=C\CCCC(=O)O`, for which the growth in the assay with SR leukemia was -13.2% (active); in the assay on RPMI-8226 leukemia, -3.41% (active); in the assay on OVCAR-8 ovarian, 11.2%; with OVCAR-5 ovarian it was 86.1%; in the assay with OVCAR-4 ovarian, 83.6%; with SK-OV-3 ovarian, 86.4%. The growth in the assay on OVCAR-3 ovarian is 26.9%; in the assay with HS 578T breast it was 84%; with NCI/ADR-RES ovarian, 9.24% (active); with BT-549 breast, 68.8%; in the assay on MDA-MB-435 melanoma, 21.6%; with SW-620 colon it was 30.9%. Also, the growth in the assay on MCF7 breast was 22.6%; in the assay with HCT-116 colon it was -15.7% (active); in the assay with HCC-2998 colon, 81.9%; with KM12 colon it was 22.3%.

Consider `COc1cc(-c2c3sc(=O)[nH]c3nc3c2c(=O)[nH]n3C(C)C)cc2c1OCO2`, for which the growth was 81.5% with SR leukemia; 124% in the assay on RPMI-8226 leukemia; 108% in the assay on OVCAR-8 ovarian; 96.6% with OVCAR-5 ovarian; 86% with OVCAR-4 ovarian; 114% in the assay with SK-OV-3 ovarian. The growth with OVCAR-3 ovarian is 114%; in the assay with HS 578T breast it was 105%; with NCI/ADR-RES ovarian, 102%; in the assay on T-47D breast, 105%; in the assay with BT-549 breast, 105%; in the assay with MDA-MB-435 melanoma, 104%. For the same compound, the growth in the assay on SW-620 colon is 104%; in the assay with MCF7 breast, 91.7%; in the assay on HCT-116 colon it was 106%; in the assay with KM12 colon, 101%.
